Source: ChEMBL document CHEMBL3988442, “University of Dundee, Small-Polar-MMV Screening Library” (2021)
Screen size: about 48,000 compounds; about 13,000 (27%) showed an effect of 50% or more. This is one part of the list.

Each molecule was assayed on Wolbachia pipientis (assay: Anti-Wolbachia Cell-Based Screen). Conditions: 5 µM.
Type: functional
Design: scale not given: in the data most compounds retested in dose-response had high values
With O=S(=O)(NCCN1CCOCC1)c1cncc(Cl)c1 the “Percent Effect” value was -2.689%. For N#Cc1ncn(CCC(=O)Nc2ccc(F)c(F)c2)n1, the “Percent Effect” value was 100.3%. With CN1CC(Nc2nc3c(cnn3C(C)(C)C)c(=O)[nH]2)CCC1=O (stereo not given) the “Percent Effect” value was 10.78%. For Cc1cc(C)c2c(c1)C(NC(=O)CSc1nnc[nH]1)CCO2 (stereo not given), the “Percent Effect” value was 8.701%. With Clc1ccc2cccnc2c1CN1CCn2c(nnc2C2CC2)C1 the “Percent Effect” value was -29.6%. For CN(C)[C@@H]1CO[C@H](CNC(=O)c2cccs2)[C@H]1O, the “Percent Effect” value was 5.998%. For CC(O)CN1CCC(CN(C)Cc2cc(F)cc3cccnc23)CC1 (stereo not given), the “Percent Effect” value was -9.016%. In the case of CCCS(=O)(=O)NC(=O)c1ccc(-n2nc(C)cc2C)cc1, the “Percent Effect” value is reported as -12.15%. In the case of O=C(C1CN(CC2CCOCC2)CC12CCOCC2)N1CCOCC1.O=C(O)C(F)(F)F (stereo not given), the “Percent Effect” value is reported as 5.554%. In the case of Cc1cc(C)c(CNC(=O)NCC(c2ccccc2)N(C)C)c(=O)[nH]1 (stereo not given), the “Percent Effect” value is reported as 1.646%. In the case of CCc1ccc(CN2CCC3(CC2)CNC(=O)CO3)o1.O=C(O)C(F)(F)F, the “Percent Effect” value is reported as -11.34%. In the case of Cc1nnc(CCNC(=O)[C@H]2CNC[C@@H](C(=O)N3CCCC3)C2)s1, the “Percent Effect” value is reported as 111.1%. For Cc1noc([C@@]23CCO[C@@H]2CCN(C(=O)C2CCOCC2)C3)n1, the “Percent Effect” value was -2.403%. CN(C(=O)CNC(=O)CC(C)(C)C)C1CCN(c2ccccn2)CC1 was tested, and the “Percent Effect” value was 12.99%. Cc1cncc(C2CCN(Cc3ccsc3)CC2)n1 was tested, and the “Percent Effect” value was 117.4%. In the case of Cc1cncc(C(=O)N2CCCC3(CCCN3S(C)(=O)=O)C2)c1 (stereo not given), the “Percent Effect” value is reported as -8.185%. For CN(Cc1ccccc1)c1ncccc1CNC1CCCC1, the “Percent Effect” value was -55.14%. NC(=O)CCS(=O)(=O)Cc1ccc(OCC(F)(F)F)cc1 was tested, and the “Percent Effect” value was -2.639%. In the case of CC(=O)N1CCn2c(-c3cccc(F)c3)cnc2C12CCNCC2.O=C(O)C(F)(F)F, the “Percent Effect” value is reported as 7.148%. For CCN(CC)S(=O)(=O)N1CCCC1c1nnc2n1CCN(C)CC2 (stereo not given), the “Percent Effect” value was 109.2%. With O=C(O)c1ccn(-c2ccccc2NS(=O)(=O)c2ccccc2)n1 the “Percent Effect” value was 2.8%. In the case of Cc1noc(C)c1C(=O)N(Cc1ccsc1)CC1CCCO1 (stereo not given), the “Percent Effect” value is reported as -86.84%. For Cc1cnn(CC(C)NCc2nc(-c3ccco3)no2)c1 (stereo not given), the “Percent Effect” value was 2.799%. For O=C(NCC1CC1)C1CCC2(CCN(C(=O)c3ccco3)CC2)O1 (stereo not given), the “Percent Effect” value was 87.87%. In the case of Cc1cncc(C(=O)N(c2ccc(F)cn2)C2CCOCC2)c1, the “Percent Effect” value is reported as -4.438%. In the case of Cn1ncnc1NCc1ccc(F)cc1, the “Percent Effect” value is reported as 113.5%. With Cc1cc(C(=O)N2CCCC2c2nc(O)cc(C(C)C)n2)on1 (stereo not given) the “Percent Effect” value was 118.7%. For N#Cc1cccnc1NCCNC(=O)N1CCCC(N2CCCC2)C1 (stereo not given), the “Percent Effect” value was 15.17%. With O=C(CC1CCCC1)N1CCOC(c2nc(-c3ncccn3)no2)C1 (stereo not given) the “Percent Effect” value was 86.32%. With Cc1ccc(-c2c[nH]c([C@@H]3COCCN3Cc3ncc[nH]3)n2)cc1 the “Percent Effect” value was 0.7932%. For COCCn1ccc2cc(NC(=O)COC)ccc21, the “Percent Effect” value was 1.286%. COCCCC1(CO)CCCN(Cc2cccc(C#N)c2)C1 (stereo not given) was tested, and the “Percent Effect” value was 1.897%. CC(=O)N1[C@H](CN(C)C)C[C@@H]2CN(C(=O)Cc3cccs3)CC[C@@H]21.O=C(O)C(F)(F)F was tested, and the “Percent Effect” value was 96.5%. With Cn1cc(CN2CCCCC2c2ccc(-c3cccc(F)c3)nc2)cn1 (stereo not given) the “Percent Effect” value was 28.65%. Cc1noc([C@H]2C[C@H]3OCC[C@H]3N(Cc3scnc3C)C2)n1.O=C(O)C(F)(F)F.O=C(O)C(F)(F)F was tested, and the “Percent Effect” value was -0.107%. For COCCn1cc(C(=O)N2CCCC2c2cccc(F)c2)ccc1=O (stereo not given), the “Percent Effect” value was 1.276%. CCn1cc(CN2CCCN(C(=O)c3ccc(C)nc3)CC2)cn1 was tested, and the “Percent Effect” value was 109.5%. Cc1cccc(N2CCC(N3CCCC4(CNC(=O)O4)C3)CC2)c1C (stereo not given) was tested, and the “Percent Effect” value was -4.7%. CCn1c(CN(C)C(=O)c2ccc(N(C)C)nc2)nc2ccccc21 was tested, and the “Percent Effect” value was -11.95%. For CN(C)C(=O)C1CCC2(CCN(Cc3cnn(C)c3)CC2)C1.O=C(O)C(F)(F)F (stereo not given), the “Percent Effect” value was -4.25%. CN1CC[C@]2(CN(C(=O)c3ccc[nH]3)C[C@H]2c2ccccc2)C1=O was tested, and the “Percent Effect” value was -8.445%. With CCOc1ccccc1CSc1nnc(CC2CCS(=O)(=O)C2)n1C (stereo not given) the “Percent Effect” value was 3.399%. With Cc1c[nH]c(CN(C)C(C(=O)O)c2c(F)cccc2OC(C)C)n1 (stereo not given) the “Percent Effect” value was 2.457%. For Cc1cccc(CN2CCC3(CC2)COC(COCC2CC2)C3)n1 (stereo not given), the “Percent Effect” value was 102.1%. With Cc1ccc(NC2CCCN(CCc3ccccc3)C2)nn1 (stereo not given) the “Percent Effect” value was 81.81%. COc1c(C2CCCN2C(=O)Cc2c(C)noc2C)c(C)nn1C (stereo not given) was tested, and the “Percent Effect” value was -5.371%. O=C(CCc1ccco1)N1CCc2[nH]nc(COc3ccccc3)c2C1 was tested, and the “Percent Effect” value was 91.35%. For CC1CN(C)c2ccccc2CN1C(=O)c1ccc[nH]1 (stereo not given), the “Percent Effect” value was -9.61%. For N#Cc1ccc(N2CCN(c3nccs3)CC2)nc1, the “Percent Effect” value was -4.592%. In the case of Cn1c(CN2CCC(OCc3cccnc3)CC2)cc2ccccc21, the “Percent Effect” value is reported as -15.6%. With Cc1ccsc1CN(Cc1ccccn1)CC(C)C the “Percent Effect” value was -7.102%. With Cn1c(Cn2cccn2)nnc1C1CCCN(c2ccncc2F)C1 (stereo not given) the “Percent Effect” value was 5.271%. CCCN1CCC(CC(=O)NCc2cc(C)nn2C)CC1 was tested, and the “Percent Effect” value was -10.83%. CC(=O)Nc1nc(C(=O)N2CCCC(n3cncn3)C2)cs1 (stereo not given) was tested, and the “Percent Effect” value was 110.6%. For CN1C(=O)CC2(CCN(S(=O)(=O)C3CC3)CC2)c2ccccc21, the “Percent Effect” value was 18.32%. In the case of Cc1nc(-c2cn(CCN)nn2)n(-c2ccc3c(c2)CCC3)n1, the “Percent Effect” value is reported as -87.51%. COc1cc(O)ccc1CN1CCN(C2CCc3ccccc3C2)CC1 (stereo not given) was tested, and the “Percent Effect” value was 95.73%. For Cn1ccc(C(=O)N2CCCC(c3cc4cccnc4c(O)n3)C2)n1 (stereo not given), the “Percent Effect” value was 126.9%. For O=S(=O)(c1ccccc1)N1CCN(CCn2ccnc2)CC1, the “Percent Effect” value was -17.14%. For CN(C(=O)CNc1ccc(C#N)cc1)C1CCCCC1, the “Percent Effect” value was -20.31%. With COCCNC(=O)[C@H]1CN(Cc2scnc2C)C[C@H]2OCC[C@@H]12.O=C(O)C(F)(F)F.O=C(O)C(F)(F)F the “Percent Effect” value was -9.051%. CCNC(=O)[C@@H]1C[C@@H](N)CN1C(=O)CCc1ccc(C)c(C)c1 was tested, and the “Percent Effect” value was -3.444%. With CC(C)(C)C(=O)Cn1nc(C2CC2)cc(C(F)(F)F)c1=O the “Percent Effect” value was 3.486%. For COc1ccc([C@@H]2CN(C(=O)CS(C)(=O)=O)C[C@H]2NC(C)=O)cc1, the “Percent Effect” value was -2.286%. In the case of CNC(=O)NCC1CCC2(CCN(c3ncccn3)CC2)CO1 (stereo not given), the “Percent Effect” value is reported as 88.92%. CN(C)CCOCc1nnc2n1CCN(c1cnccn1)CC2 was tested, and the “Percent Effect” value was 1.736%. For COCC(O)CN1CCC(NC(=O)c2ccccc2Cl)CC1 (stereo not given), the “Percent Effect” value was -8.699%. In the case of COc1cc(NCC(c2ccccn2)N(C)C)ncn1 (stereo not given), the “Percent Effect” value is reported as 0.2576%. In the case of CCc1ccc(C(=O)N2CCCN(Cc3csc(CC)n3)CC2)o1, the “Percent Effect” value is reported as -14.26%. With Cc1ccc(NC2CCN(C(=O)CCc3cscn3)CC2)nn1 the “Percent Effect” value was 118.6%. With CCOc1c(Br)cc(C2C3=C(COC3=O)Nc3[nH]nc(C)c32)cc1OC (stereo not given) the “Percent Effect” value was -13.27%. In the case of Cc1occc1C(=O)N1CCc2c(CNc3ncccn3)cncc2C1.Cl, the “Percent Effect” value is reported as -10.41%. With Cc1cc(O)cc(=O)n1CCCC(=O)Nc1n[nH]c2cccc(F)c12 the “Percent Effect” value was 106.9%. In the case of CN1CCN(Cc2noc(CC3CCc4ccccc43)n2)CC1 (stereo not given), the “Percent Effect” value is reported as 3.539%. In the case of Cc1cc(F)cc2c(NCC(C)(C)C(N)=O)c(C#N)cnc12, the “Percent Effect” value is reported as -8.15%. With CC(C)c1noc(CCNC(=O)NCC2COc3ccccc3O2)n1 (stereo not given) the “Percent Effect” value was 100.4%. CCc1cccc(OC2CN(C(=O)[C@@H](N)[C@@H](C)O)C2)c1 was tested, and the “Percent Effect” value was -4.168%. In the case of O=C(Nc1ccc2c(c1)OCO2)N1CCN(CCc2ccccc2)CC1, the “Percent Effect” value is reported as 10.38%. O=C(NCCCC(=O)N1Cc2ccccc2C1)NCc1nccs1 was tested, and the “Percent Effect” value was -8.527%. For CCCSCC(=O)NCc1cccc(CN(C)CC)c1, the “Percent Effect” value was 105%. With CCNC(=O)NC1CN(Cc2ccncc2Cl)C[C@@H]1OC (stereo not given in full) the “Percent Effect” value was -18.14%. Cn1cc(CN2C[C@@H](NC(=O)c3cscn3)[C@H]3OCCC[C@H]32)cn1.O=C(O)C(F)(F)F.O=C(O)C(F)(F)F was tested, and the “Percent Effect” value was -10.62%. In the case of CN1CCN([C@@H]2CCN(CC3CCOC3)[C@H]2Cc2cnn(C)c2)CC1.O=C(O)C(F)(F)F.O=C(O)C(F)(F)F.O=C(O)C(F)(F)F (stereo not given in full), the “Percent Effect” value is reported as -10.32%. In the case of O=C([C@H]1CCCO1)N1CCC2(CCCN(CCOc3ccccc3)C2)C1 (stereo not given in full), the “Percent Effect” value is reported as 105.8%. For COCCO[C@H]1CCN(C(=O)c2cnoc2C)[C@H]1Cc1cnn(C)c1, the “Percent Effect” value was -37.67%. CSCCC(O)C(=O)N(C)Cc1cnn(-c2ccc(F)cc2)c1 (stereo not given) was tested, and the “Percent Effect” value was 17.62%. In the case of O=C1CCC(C(=O)NCCOc2ccccc2-c2ccccc2)CN1 (stereo not given), the “Percent Effect” value is reported as 30.95%. With Cc1cncc(C(=O)N2CCO[C@H]3[C@H](OCCN(C)C)CC[C@@H]32)c1.O=C(O)C(F)(F)F.O=C(O)C(F)(F)F the “Percent Effect” value was 111.8%. In the case of O=C(CCc1cn[nH]c1)N1C[C@@H](CN2CCOCC2)C[C@H](CO)C1, the “Percent Effect” value is reported as 10.13%. With O=S(=O)(C1CC1)N1CCc2c(CN3CCOCC3)cncc2C1 the “Percent Effect” value was 82.99%. CCS(=O)(=O)NCC1OCCc2cn(CCOC)nc21 (stereo not given) was tested, and the “Percent Effect” value was -0.9126%. For O=S1(=O)CCC(CNS(=O)(=O)N2CCc3ccccc3C2)C1 (stereo not given), the “Percent Effect” value was 5.684%. With Cc1cc(C(=O)NCc2cccnc2OC(C)C)no1 the “Percent Effect” value was -0.04653%. For COCC1CN(Cc2ccoc2)Cc2cn(CC3CCOCC3)nc21 (stereo not given), the “Percent Effect” value was -9.673%. Cc1noc(-c2cccnc2N(C)Cc2ccc([S+](C)[O-])cc2)n1 (stereo not given) was tested, and the “Percent Effect” value was 9.143%. COCCN1CC2(CCCN(c3ncc(Cl)cc3F)C2)CCC1=O (stereo not given) was tested, and the “Percent Effect” value was 2.913%. With COCC(=O)N[C@H](C)c1onc(-c2ccc(F)cc2)c1C(=O)O the “Percent Effect” value was -10.17%. With CN1CCOC(C(=O)Nc2nc(-c3ccc(Cl)cc3)n[nH]2)C1 (stereo not given) the “Percent Effect” value was -7.364%. CC1=C(C(=O)NCCc2n[nH]c3c2CCCC3)C(C)NC(=O)N1 (stereo not given) was tested, and the “Percent Effect” value was 140.8%. In the case of CC1(C)COCCN1C(=O)CCc1nc(-c2ccc(Cl)cc2)no1, the “Percent Effect” value is reported as -5.513%. In the case of O=C(c1ccncc1)N1CCc2c(COCC3CC3)cncc2C1, the “Percent Effect” value is reported as -2.638%. For O=C(Cc1ccc2c(c1)CCC2)NC1CCN(Cc2ccccc2)CC1, the “Percent Effect” value was 7.244%. Cc1nc(C)n(CC2CCCN(CCC(=O)N3CCCCC3)C2)n1 (stereo not given) was tested, and the “Percent Effect” value was -10.32%. For Cc1[nH]c2ccccc2c1-c1ccnc(N[C@H](CO)CC(C)C)n1, the “Percent Effect” value was 64.61%. In the case of COCCc1noc(CN2CCC3(CCCO3)CCC2=O)n1 (stereo not given), the “Percent Effect” value is reported as -3.143%.
